These results are taken from the supplement of paper PMC7866885, “A novel bicyclic 2,4-diaminopyrimidine inhibitor of Streptococcus suis dihydrofolate reductase” (PeerJ, 2021).

± gives the standard deviation.

The test system of this test is Streptococcus suis HE06. The test is described as follows: percent growth relative to DMSO control; higher = less growth inhibition. The following applies: 10 µM; incubation time 18 h. The method, then: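 CLSI broth microdilution: 5x10^4 CFU of Streptococcus suis (strain P1/7 or HE06) incubated with 10 µM Pathogen Box compound in cation-adjusted Mueller Hinton broth, 37 °C, 5% CO2, 18 h. Growth read as OD600 and expressed as percent of the DMSO-treated control (100%); mean ± SD of three independent experiments.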
The molecule `CCc1nn(C)c(C(=O)NCc2ccc(Oc3ccc(C)cc3)cc2)c1Cl` came in with a percent growth of 82.6 ± 11%.
The same measure for `CC1(C)OB(O)c2ccc(C3=NOC(c4cc(Cl)c(F)c(Cl)c4)(C(F)(F)F)C3)cc21` (centres undefined): 15.4 ± 15%.
The molecule `CC(C)(C)C(O)C(Oc1ccc(-c2ccccc2)cc1)n1cncn1` (centres undefined) registered a percent growth of 86.7 ± 8.5%.
Turning to `Cc1cccc(C(=O)Nc2ccnc(N(C)C3CCN(CC(C)C)CC3)c2)c1`, the percent growth amounted to 95.9 ± 30%.
On to `Cc1nn(Cc2ccccc2)c(Cl)c1C(=O)NC1CCCCCC1`, for which the percent growth came to 107 ± 13%.
Then `Cc1nn(C)c(C)c1NS(=O)(=O)c1c(Cl)cc(-c2ccnc(N3CCNCC3)c2)cc1Cl`, with 94.8 ± 29%.
Take `Cc1cc(C2=NOC(c3cc(Cl)c(F)c(Cl)c3)(C(F)(F)F)C2)ccc1C(=O)NCc1ccc2c(c1)C(C)(C)OB2O` (centres undefined): the percent growth turned out to be 60.3 ± 9.8%.
Then `CO[C@@H]1CN(c2ccc(C#CC3(O)CN4CCC3CC4)c(Cc3ccccc3)n2)C[C@H]1O` (some centres undefined), with 108 ± 2.9%; and `O=C1O[C@@H](COc2ccon2)CN1c1cc(F)c(C2=CCN(Cc3ccccc3)CC2)c(F)c1`, with 2.62 ± 3.7%; and `CO/C=C(/C(=O)OC)c1ccccc1Oc1cc(Oc2ccccc2C#N)ncn1`, with 76.8 ± 3.1%.
Then `O=C1O[C@@H](CO)CN1c1cc(F)c(C2=CCN(Cc3ccccc3)CC2)c(F)c1`, with 3.88 ± 0.8%; and `CC1COC(Cn2cncn2)(c2ccc(Oc3ccc(Cl)cc3)cc2Cl)O1` (centres undefined), with 77 ± 5.4%; and `CO/N=C(\C(=O)OC)c1ccccc1CO/N=C(\C)c1cccc(C(F)(F)F)c1`, with 102 ± 17%.
Then `Nc1c2c(nc3sc4c(c13)CCCC4)CCCC2`, with 76.3 ± 20%.
